The values that follow come from ChEMBL document CHEMBL2218924, “A broad activity screen in support of a chemogenomic map for kinase signalling research and drug discovery” (Biochem J, 2013).

Each structure is given as a SMILES string.

In assay [1] the target is Serine/threonine-protein kinase 33 (Homo sapiens) (UniProt Q9BYT3). The settings on record: at 1 µM.
The target is the same in assay [2]. The settings on record: at 10 µM.
The target of assay [3] is Serine/threonine-protein kinase PLK2 (Homo sapiens) (UniProt Q9NYY3). The settings on record: at 1 µM.
Assay [4] shares this target. To be noted: at 10 µM.
The target in assay [5] is Tyrosine-protein kinase SYK (Homo sapiens) (UniProt P43405). To be noted: at 1 µM.
Assay [6] has the same target. The settings on record: at 10 µM.
The target in assay [7] is T1, Mitogen-activated protein kinase kinase kinase 7 (Homo sapiens) (UniProt O43318).
T1 sequence (whole entry): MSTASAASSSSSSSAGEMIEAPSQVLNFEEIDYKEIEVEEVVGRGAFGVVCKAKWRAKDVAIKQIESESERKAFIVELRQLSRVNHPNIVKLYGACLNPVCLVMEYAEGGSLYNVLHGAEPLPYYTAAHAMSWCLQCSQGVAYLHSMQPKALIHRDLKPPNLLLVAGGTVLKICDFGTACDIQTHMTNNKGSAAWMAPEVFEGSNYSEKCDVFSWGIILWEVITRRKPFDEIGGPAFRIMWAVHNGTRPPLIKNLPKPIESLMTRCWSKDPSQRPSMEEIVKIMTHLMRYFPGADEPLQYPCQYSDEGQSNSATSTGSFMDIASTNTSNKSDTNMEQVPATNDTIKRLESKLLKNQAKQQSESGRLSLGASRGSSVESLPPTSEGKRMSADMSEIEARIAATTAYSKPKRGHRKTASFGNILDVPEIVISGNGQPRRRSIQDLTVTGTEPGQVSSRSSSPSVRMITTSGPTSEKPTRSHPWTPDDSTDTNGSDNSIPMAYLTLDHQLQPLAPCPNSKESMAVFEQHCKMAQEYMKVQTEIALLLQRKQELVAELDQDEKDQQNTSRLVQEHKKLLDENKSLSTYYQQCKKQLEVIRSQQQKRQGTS
The settings on record: at 1 µM.

The target in assay [8] is T1, Mitogen-activated protein kinase kinase kinase 7 (Homo sapiens). To be noted: at 10 µM.
Assay [9] has as its target T2, Serine/threonine-protein kinase TAO1 (Homo sapiens) (UniProt Q7L7X3).
T2 sequence (whole entry): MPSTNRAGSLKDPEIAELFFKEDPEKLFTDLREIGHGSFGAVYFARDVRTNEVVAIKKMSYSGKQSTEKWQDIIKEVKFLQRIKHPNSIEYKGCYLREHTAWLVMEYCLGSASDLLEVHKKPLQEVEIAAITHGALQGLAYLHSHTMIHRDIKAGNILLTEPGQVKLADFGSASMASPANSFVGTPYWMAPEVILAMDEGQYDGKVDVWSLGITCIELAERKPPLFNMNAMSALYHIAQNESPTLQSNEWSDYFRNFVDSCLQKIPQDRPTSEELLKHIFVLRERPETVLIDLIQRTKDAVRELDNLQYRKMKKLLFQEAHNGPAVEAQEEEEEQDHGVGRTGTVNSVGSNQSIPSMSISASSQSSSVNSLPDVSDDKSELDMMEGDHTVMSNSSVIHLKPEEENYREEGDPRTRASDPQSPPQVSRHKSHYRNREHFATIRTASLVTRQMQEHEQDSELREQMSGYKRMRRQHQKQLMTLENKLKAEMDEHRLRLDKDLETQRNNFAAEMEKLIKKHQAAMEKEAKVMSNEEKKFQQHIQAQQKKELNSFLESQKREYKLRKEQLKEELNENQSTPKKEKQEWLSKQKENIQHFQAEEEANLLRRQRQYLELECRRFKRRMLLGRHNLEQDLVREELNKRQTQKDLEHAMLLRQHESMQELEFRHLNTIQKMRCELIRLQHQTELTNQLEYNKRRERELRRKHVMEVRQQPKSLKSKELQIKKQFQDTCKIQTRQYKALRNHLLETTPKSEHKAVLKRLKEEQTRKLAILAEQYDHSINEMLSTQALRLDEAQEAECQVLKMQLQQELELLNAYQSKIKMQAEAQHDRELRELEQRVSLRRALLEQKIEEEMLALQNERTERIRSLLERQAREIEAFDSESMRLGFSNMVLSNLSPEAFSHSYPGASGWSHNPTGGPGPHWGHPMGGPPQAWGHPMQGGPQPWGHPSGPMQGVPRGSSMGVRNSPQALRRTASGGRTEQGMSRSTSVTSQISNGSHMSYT
The settings on record: at 1 µM.

Assay [10] has as its target T2, Serine/threonine-protein kinase TAO1 (Homo sapiens). The settings on record: at 10 µM.
Assay [11] has as its target T3, Serine/threonine-protein kinase TAO2 (Homo sapiens) (UniProt Q9UL54).
T3 sequence (whole entry): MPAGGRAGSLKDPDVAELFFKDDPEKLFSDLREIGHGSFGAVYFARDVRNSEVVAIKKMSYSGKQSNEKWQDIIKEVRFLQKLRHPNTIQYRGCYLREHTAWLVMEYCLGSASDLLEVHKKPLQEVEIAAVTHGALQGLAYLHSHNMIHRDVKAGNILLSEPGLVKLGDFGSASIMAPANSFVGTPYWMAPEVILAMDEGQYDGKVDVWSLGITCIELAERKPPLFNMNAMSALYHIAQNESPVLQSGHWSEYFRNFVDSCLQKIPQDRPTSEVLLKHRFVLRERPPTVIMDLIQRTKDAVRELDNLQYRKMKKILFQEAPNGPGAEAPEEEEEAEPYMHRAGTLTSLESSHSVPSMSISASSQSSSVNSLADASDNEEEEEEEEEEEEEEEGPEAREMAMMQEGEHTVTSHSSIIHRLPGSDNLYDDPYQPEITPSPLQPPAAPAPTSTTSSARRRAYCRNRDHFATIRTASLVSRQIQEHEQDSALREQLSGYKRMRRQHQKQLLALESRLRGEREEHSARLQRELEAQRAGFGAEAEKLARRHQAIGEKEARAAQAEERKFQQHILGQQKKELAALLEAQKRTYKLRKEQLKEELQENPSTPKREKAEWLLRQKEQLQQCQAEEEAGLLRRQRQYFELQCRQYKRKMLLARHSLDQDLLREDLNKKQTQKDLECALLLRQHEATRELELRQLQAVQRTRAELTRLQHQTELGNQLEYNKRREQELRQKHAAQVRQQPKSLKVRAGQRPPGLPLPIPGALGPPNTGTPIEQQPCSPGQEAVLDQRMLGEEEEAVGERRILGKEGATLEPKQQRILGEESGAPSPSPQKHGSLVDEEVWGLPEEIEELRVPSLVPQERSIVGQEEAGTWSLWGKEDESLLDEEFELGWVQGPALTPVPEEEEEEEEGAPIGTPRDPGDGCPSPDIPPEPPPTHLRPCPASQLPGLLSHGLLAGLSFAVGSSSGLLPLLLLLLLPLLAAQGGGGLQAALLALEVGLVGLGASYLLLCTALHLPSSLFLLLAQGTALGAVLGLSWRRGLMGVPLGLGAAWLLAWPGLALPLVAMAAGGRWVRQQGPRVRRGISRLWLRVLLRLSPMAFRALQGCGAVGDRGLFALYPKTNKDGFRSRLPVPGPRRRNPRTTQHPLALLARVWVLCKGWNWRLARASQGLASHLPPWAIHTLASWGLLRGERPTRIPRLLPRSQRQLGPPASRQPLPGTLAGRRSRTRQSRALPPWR
The settings on record: at 1 µM.

Assay [12] concerns the target T3, Serine/threonine-protein kinase TAO2 (Homo sapiens). To be noted: at 10 µM.
Assay [13] addresses T4, Serine/threonine-protein kinase TAO3 (Homo sapiens) (UniProt Q9H2K8).
T4 sequence (whole entry): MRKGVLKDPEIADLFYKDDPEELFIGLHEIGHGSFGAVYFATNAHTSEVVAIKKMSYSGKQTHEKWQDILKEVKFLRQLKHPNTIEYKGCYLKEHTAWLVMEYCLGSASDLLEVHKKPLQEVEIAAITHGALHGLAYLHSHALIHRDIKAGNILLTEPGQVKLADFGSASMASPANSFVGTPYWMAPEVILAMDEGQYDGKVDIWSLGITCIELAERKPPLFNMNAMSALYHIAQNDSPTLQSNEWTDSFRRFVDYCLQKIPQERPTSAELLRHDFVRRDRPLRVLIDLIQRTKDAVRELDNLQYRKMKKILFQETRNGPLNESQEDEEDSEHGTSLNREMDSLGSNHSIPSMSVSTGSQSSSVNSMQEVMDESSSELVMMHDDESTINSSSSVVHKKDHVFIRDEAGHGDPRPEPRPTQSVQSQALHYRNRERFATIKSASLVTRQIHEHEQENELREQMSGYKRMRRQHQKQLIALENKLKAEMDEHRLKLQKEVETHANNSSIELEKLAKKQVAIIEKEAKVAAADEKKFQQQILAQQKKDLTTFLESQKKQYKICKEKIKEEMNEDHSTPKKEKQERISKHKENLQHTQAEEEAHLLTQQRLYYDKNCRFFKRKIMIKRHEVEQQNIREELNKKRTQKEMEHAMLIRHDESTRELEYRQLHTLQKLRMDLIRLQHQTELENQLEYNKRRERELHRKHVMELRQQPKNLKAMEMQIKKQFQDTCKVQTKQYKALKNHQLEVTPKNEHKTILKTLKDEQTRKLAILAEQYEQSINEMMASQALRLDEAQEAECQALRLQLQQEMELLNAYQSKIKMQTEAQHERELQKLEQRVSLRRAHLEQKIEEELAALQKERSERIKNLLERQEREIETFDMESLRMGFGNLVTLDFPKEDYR
The settings on record: at 1 µM.

Assay [14] addresses T4, Serine/threonine-protein kinase TAO3 (Homo sapiens). The settings on record: at 10 µM.
Assay [15] deals with T5, Serine/threonine-protein kinase TBK1 (Homo sapiens) (UniProt Q9UHD2).
T5 sequence (whole entry): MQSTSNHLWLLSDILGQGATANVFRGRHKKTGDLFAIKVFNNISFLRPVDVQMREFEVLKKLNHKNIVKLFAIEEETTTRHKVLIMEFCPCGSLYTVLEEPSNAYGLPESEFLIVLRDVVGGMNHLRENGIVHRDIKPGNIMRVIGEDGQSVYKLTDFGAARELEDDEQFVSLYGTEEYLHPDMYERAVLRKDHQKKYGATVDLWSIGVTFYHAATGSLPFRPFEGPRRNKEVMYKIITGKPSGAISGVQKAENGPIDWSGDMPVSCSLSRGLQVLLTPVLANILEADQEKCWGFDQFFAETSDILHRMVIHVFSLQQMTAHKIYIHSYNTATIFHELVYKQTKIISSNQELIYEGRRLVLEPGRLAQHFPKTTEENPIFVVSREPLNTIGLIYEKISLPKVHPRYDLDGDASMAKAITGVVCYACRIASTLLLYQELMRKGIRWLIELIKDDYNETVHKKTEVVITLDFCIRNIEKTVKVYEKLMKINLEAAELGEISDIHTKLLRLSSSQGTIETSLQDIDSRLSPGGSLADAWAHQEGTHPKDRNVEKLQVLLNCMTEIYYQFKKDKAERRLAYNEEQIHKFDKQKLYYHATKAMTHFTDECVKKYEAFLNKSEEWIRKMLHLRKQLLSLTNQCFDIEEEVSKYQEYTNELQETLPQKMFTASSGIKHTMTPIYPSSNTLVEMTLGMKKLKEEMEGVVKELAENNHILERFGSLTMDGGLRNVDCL
To be noted: at 1 µM.

The target of assay [16] is T5, Serine/threonine-protein kinase TBK1 (Homo sapiens). The settings on record: at 10 µM.
Assay [17] concerns the target T6, TGF-beta receptor type-1 (Homo sapiens) (UniProt P36897).
T6 sequence (whole entry): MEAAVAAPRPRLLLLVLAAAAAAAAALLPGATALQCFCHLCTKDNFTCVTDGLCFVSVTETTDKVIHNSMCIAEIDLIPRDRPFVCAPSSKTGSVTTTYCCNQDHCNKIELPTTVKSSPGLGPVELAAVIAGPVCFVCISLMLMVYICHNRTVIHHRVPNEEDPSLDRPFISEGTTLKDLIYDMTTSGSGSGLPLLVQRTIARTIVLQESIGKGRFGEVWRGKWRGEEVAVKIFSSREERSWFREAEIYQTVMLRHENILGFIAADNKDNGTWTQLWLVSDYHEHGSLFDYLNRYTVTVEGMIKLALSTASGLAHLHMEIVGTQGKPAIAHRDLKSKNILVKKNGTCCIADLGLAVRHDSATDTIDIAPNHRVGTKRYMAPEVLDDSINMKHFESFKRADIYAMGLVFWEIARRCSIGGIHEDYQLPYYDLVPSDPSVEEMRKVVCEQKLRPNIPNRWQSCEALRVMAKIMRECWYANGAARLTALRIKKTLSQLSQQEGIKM
To be noted: at 1 µM.

Assay [18] concerns the target T6, TGF-beta receptor type-1 (Homo sapiens). The settings on record: at 10 µM.
Assay [19] has as its target Insulin-like growth factor 1 receptor (Homo sapiens) (UniProt P08069). The settings on record: at 1 µM.
Assay [20] shares this target. To be noted: at 10 µM.

Chain of Serine/threonine-protein kinase 33 (Homo sapiens) (Q9BYT3 whole entry, looked up): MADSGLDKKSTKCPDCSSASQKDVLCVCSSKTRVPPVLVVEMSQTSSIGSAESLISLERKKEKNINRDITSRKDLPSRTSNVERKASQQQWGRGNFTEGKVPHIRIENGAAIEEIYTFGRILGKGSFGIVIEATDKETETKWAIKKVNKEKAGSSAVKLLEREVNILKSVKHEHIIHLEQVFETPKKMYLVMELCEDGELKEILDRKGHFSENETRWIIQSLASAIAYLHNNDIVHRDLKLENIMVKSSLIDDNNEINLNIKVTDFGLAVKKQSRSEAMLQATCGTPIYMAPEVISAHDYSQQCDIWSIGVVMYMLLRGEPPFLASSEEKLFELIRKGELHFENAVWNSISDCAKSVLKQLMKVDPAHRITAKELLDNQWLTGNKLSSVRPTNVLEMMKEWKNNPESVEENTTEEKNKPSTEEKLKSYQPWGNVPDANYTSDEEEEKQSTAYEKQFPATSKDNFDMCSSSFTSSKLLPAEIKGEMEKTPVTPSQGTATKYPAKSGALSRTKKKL
Chain of Serine/threonine-protein kinase PLK2 (Homo sapiens) (Q9NYY3 whole entry, looked up): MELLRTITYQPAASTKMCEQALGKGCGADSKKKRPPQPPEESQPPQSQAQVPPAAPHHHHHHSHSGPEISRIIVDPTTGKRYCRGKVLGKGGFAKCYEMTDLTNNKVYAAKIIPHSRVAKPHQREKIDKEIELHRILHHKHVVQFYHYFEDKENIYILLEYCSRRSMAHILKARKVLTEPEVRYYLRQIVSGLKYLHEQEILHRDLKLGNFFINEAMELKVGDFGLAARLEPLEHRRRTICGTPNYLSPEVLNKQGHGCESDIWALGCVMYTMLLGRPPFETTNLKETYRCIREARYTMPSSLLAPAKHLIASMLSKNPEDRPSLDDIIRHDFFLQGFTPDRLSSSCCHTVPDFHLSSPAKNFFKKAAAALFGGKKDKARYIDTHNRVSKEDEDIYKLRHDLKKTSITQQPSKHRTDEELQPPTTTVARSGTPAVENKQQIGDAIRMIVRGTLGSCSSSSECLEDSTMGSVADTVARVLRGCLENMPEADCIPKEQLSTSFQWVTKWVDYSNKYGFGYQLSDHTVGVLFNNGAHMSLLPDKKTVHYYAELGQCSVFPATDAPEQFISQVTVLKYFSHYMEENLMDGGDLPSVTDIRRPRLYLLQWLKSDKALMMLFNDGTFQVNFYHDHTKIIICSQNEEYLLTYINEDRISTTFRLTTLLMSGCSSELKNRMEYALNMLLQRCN
Chain of Insulin-like growth factor 1 receptor (Homo sapiens) (P08069 31-736 limits assumed): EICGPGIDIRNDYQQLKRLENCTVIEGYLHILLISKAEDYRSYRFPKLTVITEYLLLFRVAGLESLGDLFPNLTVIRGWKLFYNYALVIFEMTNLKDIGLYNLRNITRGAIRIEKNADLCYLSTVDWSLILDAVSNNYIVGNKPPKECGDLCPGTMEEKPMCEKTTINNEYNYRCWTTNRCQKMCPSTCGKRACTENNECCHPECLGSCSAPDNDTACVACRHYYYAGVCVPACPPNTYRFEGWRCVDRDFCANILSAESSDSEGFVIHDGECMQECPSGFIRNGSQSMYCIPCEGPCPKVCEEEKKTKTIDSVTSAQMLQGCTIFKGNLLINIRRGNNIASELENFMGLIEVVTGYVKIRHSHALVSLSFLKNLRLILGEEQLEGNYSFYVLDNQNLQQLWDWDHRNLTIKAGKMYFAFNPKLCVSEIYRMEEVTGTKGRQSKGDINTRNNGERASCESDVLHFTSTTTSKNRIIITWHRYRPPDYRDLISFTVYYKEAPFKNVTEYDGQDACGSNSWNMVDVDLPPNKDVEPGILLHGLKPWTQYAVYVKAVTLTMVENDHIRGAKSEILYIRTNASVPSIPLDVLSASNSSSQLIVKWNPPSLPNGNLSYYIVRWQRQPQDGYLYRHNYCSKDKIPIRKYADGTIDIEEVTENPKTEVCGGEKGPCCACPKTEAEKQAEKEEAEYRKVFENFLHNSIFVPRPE
Chain of Insulin-like growth factor 1 receptor (Homo sapiens) (P08069 741-1367 limits assumed): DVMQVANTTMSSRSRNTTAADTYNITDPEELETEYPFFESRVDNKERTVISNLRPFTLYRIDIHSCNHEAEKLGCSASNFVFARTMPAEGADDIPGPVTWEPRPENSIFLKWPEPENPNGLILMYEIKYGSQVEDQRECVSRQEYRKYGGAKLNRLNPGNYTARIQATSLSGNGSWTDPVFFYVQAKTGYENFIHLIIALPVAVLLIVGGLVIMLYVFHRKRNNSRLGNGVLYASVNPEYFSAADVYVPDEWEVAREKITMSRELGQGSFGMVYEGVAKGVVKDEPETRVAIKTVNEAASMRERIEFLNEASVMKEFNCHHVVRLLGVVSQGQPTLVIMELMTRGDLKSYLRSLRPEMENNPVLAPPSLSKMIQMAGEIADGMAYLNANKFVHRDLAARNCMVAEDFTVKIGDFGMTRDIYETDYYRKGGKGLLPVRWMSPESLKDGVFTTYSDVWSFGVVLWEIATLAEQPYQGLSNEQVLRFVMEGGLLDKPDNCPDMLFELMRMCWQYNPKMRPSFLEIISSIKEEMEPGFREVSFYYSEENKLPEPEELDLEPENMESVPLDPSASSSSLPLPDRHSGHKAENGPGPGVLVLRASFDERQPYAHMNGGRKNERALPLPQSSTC

Regarding `COc1cc(OC)c(/C=C2\C(=O)Nc3ccccc32)c(OC)c1`, the residual activity was determined as 92% in assay [1]; 92% in assay [2]; 100% in assay [3]; 92% in assay [4]; 102% in assay [5]; 96% in assay [6]. The residual activity turned out to be 92% in assay [7]; 81% in assay [8]; 95% in assay [9]; 83% in [10]; 104% in [11]; 81% in assay [12]. Also, the residual activity in assay [13] stood at 90%; in [14], 68%; in [15], 61%; in assay [16], 56%; in assay [17], 79%; in assay [18] it was 81%. The residual activity in assay [19] was 95%; in [20], 98%.
With `O=[N+]([O-])/C=C/c1ccc2c(c1)OCO2`, the residual activity in assay [1] is 93%; in [2], 89%; in assay [3], 102%; in [4] it was 102%; in [5], 123%; in [6], 82%. The residual activity in [7] stood at 92%; in [8] it was 90%; in [9], 101%; in [10] it was 98%; in assay [11], 107%; in [12] it was 81%. For the same molecule, the residual activity in [13] amounted to 90%; in [14], 100%; in assay [15], 87%; in assay [16], 81%; in [17] it was 90%; in [18] it was 101%. In addition, the residual activity in assay [19] turned out to be 103%; in assay [20], 91%.
